Assay results: the supplement of paper PMC10941209

system: HFF; assay: cell viability relative to DMSO control; higher = less cytotoxic; conditions: 1 µM; 72 h
Experimental: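 Single-dose cytotoxicity screen of the MMV Pandemic Response Box at 1 uM on human foreskin fibroblasts (HFF), 72 h at 37 C. Viability measured by MTT (OD 550 nm) and normalised to the DMSO control (% survival).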

Structure (SMILES)	cell viability [%]
NCCCc1ccccc1C(=O)Nc1ncc([N+](=O)O)s1	65
N=C(N)c1ccc(COc2ccc(Cl)cc2)cc1	65.4
CC1(C)CC(NC(=O)C(=O)Nc2ccc(Cl)cc2)CC(C)(C)N1	69.1
NC(=O)c1[nH]c2ccc(S(N)(=O)=O)cc2c1-c1ccccc1	75.8
O=C(NC(=O)N1CCCc2ccccc21)c1ccc(Cl)cc1Cl	70.2
Nc1nc(O)c(Br)c(-c2cccc(Cl)c2)n1	61.7
Cc1cc(C2CCCCC2)n(O)c(=O)c1	78.2
CCc1cc(O)c(Oc2ccc(C(N)=O)cc2F)cc1F	67.9
NCc1ccc(S(N)(=O)=O)cc1	61.5
COc1ccccc1NC(=O)c1ccccc1Sc1ccc([N+](=O)[O-])cc1	55.7
COc1ccc(CNC(=O)C(NS(=O)(=O)c2ccc3nc(C)sc3c2)C(C)C)cc1 (stereo not drawn)	64.5
CN(C)CC(=O)Nc1ccc2[nH]c(=O)c3ccccc3c2c1	59.3
CC#C[C@]1(O)CC[C@H]2[C@@H]3CCC4=CC(=O)CCC4=C3[C@@H](c3ccc(N(C)C)cc3)C[C@@]21C	52
O=S(=O)(NCB(O)O)c1ccc(-c2nnn[nH]2)cc1C(F)(F)F	70.9
CC(C)=CCC/C(C)=C/CNCCNC1C2CC3CC(C2)CC1C3 (stereo not drawn)	80.2
CONC(=N)c1ccc(-c2ccc(-c3ccc(C(=N)NOC)cc3)o2)cc1	63.9
CC(C)(C)c1cccc(-c2nc3cc(C(=N)N)ccc3[nH]2)c1O	64.8
CCC(C)n1ncn(-c2ccc(N3CCN(c4ccc(OCC5COC(Cn6cncn6)(c6ccc(Cl)cc6Cl)O5)cc4)CC3)cc2)c1=O (stereo not drawn)	78.2
